The assay deals with VDR:RXRa (NR concentration 270 nM, RXRa partner concentration 90 nM). The assay can be described thus: PBM binding z-score (relative to random genomic background probes); higher = stronger binding; sequences stand for … in GC…GCGATTGACAGCGTAGAATGAAGG
How it is done: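 Protein-binding microarray (Agilent 4x180K custom design, double-stranded 60-nt probes: 5' GC cap, 34-nt variable region, 24-nt constant primer region; full probe sequence given). Purified or IVT nuclear receptor:RXRα heterodimers (3:1 NR:RXRα, mostly 270:90 nM) or homodimers were incubated for 1 h in PBS with 2% milk and no ligand, then detected with Alexa488 antibodies. Fluorescence from o1-orientation probes (~5 replicates averaged) was converted to z-scores against 500 random hg19 background probes. Variable regions are seed direct-repeat (DR0–DR5) sites, all their single-nucleotide variants and half-site ablations.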
The sequence TCGAGTAGGTTACGGGGGCTTTCAGGGATGAAGA showed a PBM binding z-score of 2.02.
With TCGAGTAGGTGACGGGGGCATTCAGGGATGAAGA the figure was 3.36; with CAAACTAGGTCACGAAAGGTCAAAATCGAATGAC, 6.51.
To TTACCAAGGTGACCTGAGGTCGTTGATCCAACTC belongs 4.87; to CGTCTAAGGTCAAGGTCAGTGAAAGAGACTCGAA, 5; to CTCCAAAGGTCGGTTGAGGTGAGTATACGGATAA, 2.42.
Regarding CGTCCAAGGTCAAGGTCACTGAAAGAGACTCGAA, the PBM binding z-score was 5.49.
To CGAACTGGGTCAAAGGACAGTGAAAGGCGACGTA belongs 1.39; to CGAACTAGGTCACCAGCACAGTGAAGAGGTTGGA, 1.89; to CGAACTAGGTCACCAGGACAGTCAAGAGGTTGGA, 2.18.
To CTATGTAGGTTAAGGGGGTCCTTCAGTTTGAAAG belongs 3.98.
With AATTCAGGGTCACTAGGCCAGAGTAGGTACGAAT the figure was 4.79; with CCTGCTAGGACAATGGTCAGCTAAAGCAGCTCGC, -0.832; with ATCTCTAGGTAAAGTTCAGCGAAAGATCGATAGA, 1.84.
Consider ATCGTAAGGTCGTGAGGTGAGTATACAGAAAGGC, for which the PBM binding z-score was 2.8.
With CCGAGTAGGTTCCGAGGGGGCATTCAGTGCGAAT the figure was 4.09.
To CCTGCTAGGTCTATGGTCAGCTAAAGCAGCTCGC belongs -0.536.
With ATATGTAGGTTAGAGTCATTCAGAAAGTAGGGAA the figure was 0.295; with CGGAGTAGGTTACGAGGGGGCATTCAGTGCGAAT, 5.44; with CTATGTAGGTTAAGGGGGTCATACAGTTTGAAAG, 7.05.
Sequence CGAACTAGGTAAAGGACAGTGAATCTCCGCACGC yielded a PBM binding z-score of -0.323.
For the sequence TCGAGTAGGTTACGGAGGCATTCAGGGATGAAGA, the PBM binding z-score turned out to be 0.176.
With CTATGTAGGTTAAGGGGGTCAATCAGTTTGAAAG the figure was 7.09; with CCTACGGGGCCAAAGGTCATTGATTCCAATGCTC, 5.3.
To CGAACTAGGTGATTGACAGGACAGTGAATAGTAA belongs -0.0545; to GGTACGAGGGCAAAGTTGATAGCATCTGTCGACG, 1.14; to CCGAGTAGGGTACGAGGGGGCATTCAGTGCGAAT, 4.33.
Sequence GCTGCTAGGTCAGGTTGGTCGGCTAACGGGTACG returned a PBM binding z-score of 0.166.
Sequence CAAACTAGGTCAAAGGTCAGAGTCGAGCCAACCA came in with a PBM binding z-score of 5.78.
With TTACCAAGGTGAAAGGTCGGTGATGCACGCCTTG the figure was 1.38.
On to ATATGTAGGTTAGGCTCATTCAGAAAGTAGGGAA, for which the PBM binding z-score is -0.124.
Sequence ATCGAATGGTCGTGAGGTGAGTATACAGAAAGGC yielded a PBM binding z-score of -0.0757.
To ACTAATTGGTCAGCTGAGGTCACACACAATTCGG belongs 4.77; to ACTAGTTGGTCAGCTGAGGTAACACACAATTCGG, 0.448.
With AGTCAAAGTTCAGGACGAGATAACGTAAAGCACG the figure was 2.19; with CGAACTAGGTCAGAGCAGGACAGTGAAGGATGAT, 0.711; with CAAACTAGGTCACGAAAGGTCAACGTCGAATGAC, 6.9.
To CTATGTAGGTTAAGGGGATCATTCAGTTTGAAAG belongs 2.59; to CTATTTAGGTTAAGGGGGTCATTCAGTTTGAAAG, 7.31; to CGTCCAAGGTCAAAGGTCAGGGAAGAGATGACGG, 6.71.

The values are drawn from the supplement of paper PMC6555819.
